Source: PubChem BioAssay (The Scripps Research Institute Molecular Screening Center)
PRMT1 inh: PRMT1 (human) inhibition, primary screen; inhibition, % at 2.79 µM; recombinant PRMT1, activity-based probe fluorescence polarization; 370,000 compounds, 1.3% hits; Q99873;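 active = inhibition above about 21% made by adding two undisclosed values, limit read from the data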
LEDGF integ inh: blocks HIV-1 LEDGF/p75-dependent DNA integration; inhibition, % at 3.7 µM; 370,000 compounds, 0.64% hits; AID 743269; TR-FRET IN-LEDGF/p75 DNA integration, Eu/Cy5;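 active = inhibition above the screen-wide mean plus 3 SD, cut at about 13% in these data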;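 note: signal is the Cy5 over europium emission ratio at 671 and 618 nm; 0% = plate median of compound wells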
UHRF1 MBD2 ctr: human UHRF1 methylated DNA binding inhibitors. inhibition, % at 4.4 µM. 370,000 compounds, 0.75% hits. Q96T88. UHRF1 binding to methylated oligo, TR-FRET; in the data active = inhibition above about 21%;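 note: UHRF1 SRA domain binding a hemimethylated CpG hairpin DNA probe; 0% = median of test compound wells and 100% = reference inhibitor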
MBD2 DNA inh: blocks human MBD2 binding to methylated DNA; 370,000 compounds, 0.31% hits; Q9UBB5; AID 686964; inhibition, % at 4.4 µM; TR-FRET, MBD2 binding to methylated oligonucleotide; in the data active = inhibition above about 13%
Target sequence (Q9UBB5 whole entry, looked up): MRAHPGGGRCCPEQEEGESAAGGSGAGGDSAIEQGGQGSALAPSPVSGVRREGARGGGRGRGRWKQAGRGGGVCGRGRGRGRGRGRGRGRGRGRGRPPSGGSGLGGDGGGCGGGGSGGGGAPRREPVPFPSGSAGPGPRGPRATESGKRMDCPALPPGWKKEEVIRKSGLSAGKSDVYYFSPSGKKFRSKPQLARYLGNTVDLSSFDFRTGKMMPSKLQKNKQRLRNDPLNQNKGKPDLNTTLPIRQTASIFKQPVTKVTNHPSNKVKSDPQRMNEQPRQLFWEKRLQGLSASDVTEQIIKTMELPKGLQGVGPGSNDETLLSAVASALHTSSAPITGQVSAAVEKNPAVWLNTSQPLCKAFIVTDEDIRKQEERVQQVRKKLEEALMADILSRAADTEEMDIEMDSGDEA
Active calls of the source: *. Rows were chosen to be rich in hits. Some 2.5% of all compounds tested hit in one or more screens of this group.

SMILES	PRMT1 inh	LEDGF integ inh	UHRF1 MBD2 ctr	MBD2 DNA inh
Cc1nc(SCC(=O)Nc2c(C)n(C)n(-c3ccccc3)c2=O)[nH]c(=O)c1Cc1ccccc1	1	3	1	1
C/C=C(\C)C(=O)OC1CC(C)(C)C[C@H]2C3=CC[C@@H]4[C@@]5(C)CCC(O[C@@H]6O[C@@H](C(=O)O)[C@@H](O)C(O[C@@H]7OC[C@H](O)[C@@H](O)[C@@H]7O[C@@H]7OC(CO)C(O)[C@@H](O)[C@@H]7O)C6O[C@@H]6OC(CO)C(O)C(O)C6O)[C@@](C)(CO)[C@@H]5CC[C@]4(C)[C@]3(C)CC(O)[C@@]12CO (stereo not given in full)	2	26*	5	-1
C#CCN(C[C@@H]1[C@@H](OC(=O)NCc2ccc(OC)c(OC)c2)[C@@H](OC(=O)NCc2ccc(OC)c(OC)c2)CN(C(=O)OC(C)C)N1C(=O)OC(C)C)S(=O)(=O)c1ccc(C)cc1	-3	52*	-4	-1
COC(=O)c1ccc2nc(-c3ccc(F)cc3)c(Cc3ccccc3)n2c1	-1	7	23*	2
O=C(NCc1ccccn1)C1Nc2ccc(C(F)(F)F)cc2C2C=CCC12 (stereo not given)	10	1	-6	0
COc1ccccc1NC(=S)c1ccccc1	23*	8	1	-3
Cc1ccc(Cc2c(-c3ccc(C)cc3)nc3cc(C)ccn23)cc1	-1	0	23*	6
COc1cc2nc(CC(C)C)n(NC(=O)c3ccccc3)c(=O)c2cc1OC	-3	0	1	-3
N#C/C(=C\c1ccc(O)c([N+](=O)[O-])c1)c1nc2ccccc2s1	5	2	26*	0
Cc1nc2c(=O)[nH]c(=S)n(C)c2nc1C	23*	-2	2	-5
Cn1c(SCC(=O)Nc2nc(C(C)(C)C)cs2)nnc1C1CC1	-5	2	4	3
O=C(Cn1nnc2ccccc2c1=O)NCCc1ccc(Cl)cc1Cl	0	0	28*	0
COc1ccccc1NC(=O)CCCC(=O)OCC(=O)c1ccc(F)cc1	-3	1	2	-4
CC1=CC(C)(C)N2C(=O)C3(C(C#N)=C(N)OC4=C3C(=O)CC(C)(C)C4)c3cccc1c32 (stereo not given)	0	1	21*	12
S=c1[nH]nc(-c2ccccc2)c2ccccc12	7	-2	2	7
Cc1ccc(C(=O)NNC(=O)c2ccncc2)cc1C	-3	-5	-1	0
CCCCc1nc(Cl)c(C#N)c2c1CCC2	-1	4	1	3
COc1ccc(C(=O)Nn2c(CC(C)C)nc3cc(OC)c(OC)cc3c2=O)c(OC)c1	-2	-5	34*	2
Cc1ccc(C(=O)NNC(=O)C(C)Sc2nc(N)cc(N)n2)cc1 (stereo not given)	3	0	21*	8
CCCOC(=O)c1c(NC(=O)CCC(=O)O)sc2c1CCCCC2	4	3	0	-5
CC(C)NC(=O)N(C)C[C@@H]1Oc2cc(C#Cc3ccccn3)ccc2S(=O)(=O)N([C@@H](C)CO)C[C@H]1C	-2	4	11	-8
O=C1CSc2ccc(C(=O)Nc3cccc(S(=O)(=O)Nc4ccc(Br)cc4)c3)cc2N1	21*	5	3	7
CCOc1ccc(-n2c(C)cc(C(=O)NS(=O)(=O)c3ccc(C)cc3)c2C)cc1	2	-2	52*	2
CCn1c2ccccc2c2cc(NC(=O)c3coc(=O)c(Br)c3)ccc21	-7	-1	4	3
CC(=O)Nc1cccc(-c2ccnc3c2CC(C)(C(=O)NCCc2ccccc2)O3)c1 (stereo not given)	-4	1	1	-1
SMILES	PRMT1 inh	LEDGF integ inh	UHRF1 MBD2 ctr	MBD2 DNA inh
O=C1NC(=O)C2(COC(c3cccc([N+](=O)[O-])c3)OC2)S1 (stereo not given)	3	5	6	8
C[C@@H]1CN([C@H](C)CO)S(=O)(=O)c2ccc(Br)cc2O[C@@H]1CN(C)Cc1ccc(C(=O)O)cc1	-4	0	-3	-1
COc1ccc(/C=C2\SC(=O)NC2=S)cc1OC	47*	-2	-19	-9
COc1cccc(NC(=S)NC(=O)/C=C/c2ccco2)c1	14	0	0	-2
CC1=CC(c2ccccc2)n2nnnc2N1 (stereo not given)	0	-1	35*	1
O=C(Nc1ccc(OC(F)(F)F)cc1)Nc1c(-c2ccc(C(F)(F)F)cc2)nc2ncccn12	-10	4	-1	-3
Cc1cc(C)n2nc(C(=O)Nc3ccn(Cc4ccccc4C)n3)cc2n1	0	2	23*	-2
CCOc1ccc(CCNC(=O)C2CCCN(S(=O)(=O)N3CCOCC3)C2)cc1OCC (stereo not given)	2	-5	1	3
COc1cc2c(cc1OC)C(COc1ccc([N+](=O)[O-])cc1)N(C(C)=O)CC2 (stereo not given)	6	2	-1	-1
CCCCOCCCNC(=O)N[C@H](C(=O)OC)C(C)C	-4	-3	-3	5
O=C(c1cn2ccccc2n1)N1CCCC(Nc2ccc(F)c(F)c2)C1 (stereo not given)	7	-5	23*	1
O=C(O)c1[nH]c2ccccc2c1C(c1cc(Cl)cc([N+](=O)[O-])c1O)c1c(C(=O)O)[nH]c2ccccc12	6	14*	0	-4
CCCC(=O)Oc1ccc(-c2nccc(C(OC)OC)n2)cc1	7	1	2	3
Nc1ccn([C@@H]2O[C@H](C(=O)NCCCN3CCCC3=O)[C@@H](O)[C@H]2O)c(=O)n1	-4	3	-2	-5
Cc1ccc2[nH]c(=O)c(-c3noc(CC(C)C)n3)cc2c1	-4	1	-1	-7
COc1ccc(NC(=O)CN(c2ccc(C)cc2)S(C)(=O)=O)c(OC)c1	-2	-3	40*	0
Cc1c(O)nc2ccccn2c1=O	2	-1	-2	-2
CC[C@@]1(C(=O)OC)N[C@H](CN(C)C(=O)Nc2ccc(OC)cc2)[C@@H]2C(=O)N(C)C(=O)[C@@H]21	2	-5	22*	11
COc1ccc(C)cc1NC(=O)CSc1nnc(-c2n[nH]c3c2CCC3)n1N	4	-2	9	2
CC1CC(C)CN(CCCNC(=O)CCC(=O)N2CCOc3ccccc32)C1 (stereo not given)	-4	-2	-4	-3
C[n+]1c(-c2ccc(C=NNC(=O)c3ccc(C(=O)NN=Cc4ccc(-c5cn6ccccc6[n+]5C)cc4)cc3)cc2)cn2ccccc21	1	31*	37*	23*
CC(C)CN1CCN(Cc2cn(C)c3ccccc23)CC1CCO (stereo not given)	2	-1	26*	0
COCCN=C1NN=C(c2ccc(NC(C)=O)cc2)CS1	22*	7	-2	0
CCN1CCN(C(=O)Cn2ncc3c2-c2ccccc2OC3)CC1	5	-2	5	1
CCOc1ccc(CCNC(=O)c2cc3ccsc3n2C)cc1OC	-6	5	7	4
O=C(CN(Cc1ccccc1)S(=O)(=O)c1ccc(F)cc1)NCCC1=CCCCC1	-2	4	4	2
CCCCn1c(N)c(N(Cc2ccccc2OC)C(=O)COc2ccccc2C#N)c(=O)[nH]c1=O	4	-5	7	4
Cc1ccc(Nc2nc(N)c3ccccc3n2)cc1Cl	5	0	38*	-2
